# Where “and” joins values, the source holds several entries; their conditions need not be identical. Identical values can stand only once. Among all 73,000 compounds or so, about 2,500 (3.4%) were called active. Where a call stands in place of a potency, no number is given. Inconclusive results (about 7%) are left out. Calls follow the shape of the dose curve; as a rule, active = well fitted inhibition curve with a large enough effect; inconclusive = small, poorly fitted or top-dose-only effect; inactive = no such curve, though single readings can be large or run the other way. Only a selection was taken, and actives are over-represented in it overall.
# Target: 3-hydroxyacyl-CoA dehydrogenase type-2 (Homo sapiens) (UniProt Q99714)
# Sequence (Q99714 whole entry, looked up): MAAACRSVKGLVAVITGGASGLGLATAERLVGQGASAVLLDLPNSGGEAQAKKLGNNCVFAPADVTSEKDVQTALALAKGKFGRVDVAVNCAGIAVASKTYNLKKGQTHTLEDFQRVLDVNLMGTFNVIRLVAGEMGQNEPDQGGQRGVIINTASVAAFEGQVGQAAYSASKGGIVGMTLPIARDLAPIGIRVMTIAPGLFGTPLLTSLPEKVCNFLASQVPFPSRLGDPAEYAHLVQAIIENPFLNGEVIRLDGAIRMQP
# Sequence (Q99714 whole entry, looked up): as above
# Assay: qHTS Assay for Inhibitors of HADH2 (Hydroxyacyl-Coenzyme A Dehydrogenase, Type II); also: nearly all actives have a fitted effect of over 60% in size
# Conditions: recombinant HADH2, NADH fluorescence, beta-hydroxybutyryl-CoA; series mostly up to 57.1 µM
# Method in brief: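 NADH fluorescence (ex 360/em 450 nm) read every 30 s for 4 min; activity taken as last-minus-first time point difference. Enzyme 20 nM, NAD+ 1 mM, beta-hydroxybutyryl-CoA 90 uM, pH 9.0 Tris buffer.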
# Potency is read from the fitted curve at half-maximal effect.
Compound,Potency,"activity change, negative = inhibition"
COc1ccc(C[C@H](N)C(=O)N[C@@H]2[C@H](O)[C@H](n3cnc4c(N(C)C)ncnc43)O[C@@H]2CO)cc1,inactive,
c1ccc(CSc2nnc(-c3ccco3)n2Cc2ccccc2)cc1,inactive,
CN(C)c1ncc2nc(-c3ccc(F)cc3)c(=O)n(Cc3ccc(F)cc3)c2n1,inactive,
Cc1nc(C)c(C(=O)Nc2cccc(C)c2C)o1,10 µM (active),
Cc1nc2nc(SCC(=O)NCc3ccco3)nn2c(C)c1Cc1ccccc1,inactive,
CC(=O)OCCC(C)C,inactive,
O=c1oc2cc(O)ccc2cc1-c1ccc(F)cc1,inactive,
O=C(O)[C@@H]1[C@@H](C(=O)O)[C@]23C[C@@]2(C(=O)O)[C@]2(C(=O)O)CCC3=C3CCCC312,,14.2% [at 11.4 µM] (inactive)
Cn1c(=O)c2c(nc(CN3CCOCC3)n2Cc2ccccc2)n(C)c1=O,inactive,
CCNCCCNCCCNCCCNCC,inactive,
CO/N=C\[C@@H](C)[C@H](OCc1ccccc1)C(C)C,,2.33% [at 11.4 µM] (inactive)
Cn1c(C(=O)NCCc2ccsc2)cc2c(=O)n(C)c3ccccc3c21,inactive,
O=C(CS(=O)(=O)Cc1ccccc1)NCC1CCCO1 (stereo unspecified),inactive,
O=C(NCc1ccccc1)[C@H]1C[C@@H]1[C@H](NP(=O)(c1ccccc1)c1ccccc1)c1ccccc1,inactive,
O=C(NCCc1ccc(Cl)cc1)C1CC(=O)N(C2CCCCC2)C1 (stereo unspecified),inactive,
O=C(CNCCO)NC12CC3CC(CC(C3)C1)C2,inactive,
COc1ccc(OC)c(Nc2nc(-c3ccc(O)c(O)c3)cs2)c1,0.126 µM (active),
O=c1c2cc3c(=O)n(CC4CCCO4)c(=O)c3cc2c(=O)n1CC1CCCO1 (stereo unspecified),inactive,
O=C(Nc1cccc(F)c1)N1CC2(CCN(C(=O)c3csnn3)CC2)C1,inactive,
C/C(CCN1CCc2nc(-c3ccccc3)c(-c3ccccc3)cc2C1)=N\O[C@@H](C)c1cn([C@@H]2COC[C@@H]2O)nn1,,-0.942% [at 11.4 µM] (inactive)
C[N+](C)(C)CCCCCNCC12CC3CC(CC(C3)C1)C2,inactive,
Oc1cc2c(cc1O)CN(C(=S)NCCc1ccc(Cl)cc1)CCC2,1.58 µM (active) and 631 nM (active),
CCCn1c(=NC(C)=O)c(C(=O)OCC)cc2c(=O)n3ccccc3nc21,31.6 µM (active),

Compound,Potency,"activity change, negative = inhibition"
C=C(C)C1CC=C(C)C(O)C1 (stereo unspecified),inactive,
Cc1c(S(=O)(=O)O)ccc(N=Nc2c(O)c(C(=O)O)cc3ccccc23)c1Cl,,14% [at 11.4 µM] (inactive)
COc1ccc2c(=O)cc(-c3ccccc3)oc2c1O,inactive,
O=C(Cn1ccc(=O)[nH]c1=O)Nc1ccc(C(=O)O)c(O)c1,,-10.7% [at 11.4 µM] (inactive)
Cn1c(=O)c(-c2ccccc2)nc2cnc(N3CCNCC3)nc21,inactive,
CO[C@H]1COC(=O)[C@H](Cc2ccccc2)NC(=O)C/C=C\[C@@H](C)[C@H](OC)COC(=O)C/C=C\[C@@H]1C,,2.71% [at 11.4 µM] (inactive)
Cc1ccccc1N1CCN(S(=O)(=O)C[C@@]23CC[C@H](C[C@H]2NC(=O)[C@@H](N)CCS(C)(=O)=O)C3(C)C)CC1,inactive,
CCCn1c(-c2ccc(F)cc2)nc2c(NC3CCN(Cc4ccccc4)C3)nc(C)nc21 (stereo unspecified),inactive,
COc1c(C)c2c(c(O)c1C/C=C(\C)CCC(=O)O)C(=O)OC2,inactive,
COc1ccc(N)c(OC)c1,inactive,
O=c1nc2s/c(=C\c3ccco3)c(=O)n2nc1Cc1ccccc1,7.94 µM (active),
O=c1[nH]c(-c2cccs2)nc2ccccc12,inactive,
CO[C@@H]1COC(=O)C/C=C\[C@H](C)[C@@H](NS(=O)(=O)c2ccc(C)cc2)COC(=O)C/C=C\[C@@H]1C,,6.59% [at 11.4 µM] (inactive) and 13.2% [at 11.4 µM] (inactive)
CCCn1c(-c2ccc(F)cc2)nc2c(NCC3CCCN3CC)nc(C)nc21 (stereo unspecified),inactive,
CCOc1ccccc1C1C(C(=O)OC)=CN(C)C=C1C(=O)OC,31.6 µM (active),
COCCNc1cc(-c2c(C)noc2C)ncn1,inactive,
Cc1cccn2c(=O)c3cc(C#N)c(=O)n(CCCN4CCOCC4)c3nc12,31.6 µM (active),
O=C(Cn1c(=O)sc2ccccc21)Nc1nc2c(s1)CCCC2,inactive,
O=c1[nH]nc(Cc2ccccn2)c2ccccc12,inactive,
Cc1cc2nc3c(=O)[nH]c(=O)nc-3n(C[C@H](O)[C@H](O)[C@H](O)CO)c2cc1C,inactive,
CN(C)CCCNC(=O)c1ccc2[nH]c3ccccc3c2c1,25.1 µM (active),
CC(C)NC(=O)N1CCC2(CC1)CCN(C(=O)c1cccn1C)CC2,inactive,
COc1ccc(/C=C/NC(=O)c2ccc(OC)cc2)cc1,,-13.3% [at 11.4 µM] (inactive)

Compound,Potency,"activity change, negative = inhibition"
CCCc1[nH]nc2c1C(c1ccc(Br)s1)C(C#N)=C(N)O2 (stereo unspecified),10 µM (active),
CCCN1C2=C(C(=O)CCC2)C(c2ccc(O)c(Br)c2)C2=C1CCCC2=O,15.8 µM (active),
CCCc1nc2ccccc2c(C(=O)OCc2nnc(-c3cc(OC)c(OC)c(OC)c3)o2)c1CC,inactive,
CCN(CC)c1ccc2oc(=O)c(C)nc2c1,3.98 µM (active),
FC(F)(F)c1cc(-c2ccco2)nc(N2CCOCC2)n1,inactive,
COC(=O)[C@@]1(Cc2ccc(OC)cc2)[C@H]2c3cc(C(=O)N4CCCC4)n(Cc4ccc(OC(F)(F)F)cc4)c3C[C@H]2CN1C(=O)c1ccccc1,inactive,
N#Cc1ccc(CN2CCCC3(CCN(C(=O)c4ccco4)CC3)C2)cc1,inactive,
CN(CCc1ccccn1)S(=O)(=O)c1ccc2c3c(cccc13)C(=O)N2,31.6 µM (active),
CCCc1nc2ccccc2c(=O)n1/N=C/c1ccc(O)c(O)c1,inactive,
COc1cccc(Cn2c(=O)c(-c3ccccc3)nc3cnc(OC)nc32)c1,inactive,
COc1ccc(-n2ncc3c(N4CCc5ccccc54)ncnc32)cc1,31.6 µM (active),
CCCCCCCCCCCC(=O)O,inactive,
CO[C@@H]1/C=C\O[C@]2(C)Oc3c(C)c(O)c4c(O)c(c(CN(C)C)c(O)c4c3C2=O)NC(=O)/C(C)=C\C=C[C@@H](C)[C@@H](O)[C@H](C)[C@@H](O)[C@H](C)[C@H](OC(C)=O)[C@@H]1C,,-4.82% [at 11.4 µM] (inactive)
Cc1ccc(-c2nn(CC(C)(C)C)c3ncnc(N)c23)cc1,inactive,
CCC[C@H]1C(=O)N2C(N(C)C)=Nc3ccc(C)cc3N2C1=O,inactive,
CCOC(=O)c1cc(-c2nnc(-c3cc(OC)c(OC)c(OC)c3)o2)c(C)nc1C,5.01 µM (active),
CCCC(Cl)CCCC(Cl)CCC(Cl)CCC(Cl)CCC(Cl)CCCC(Cl)CCC (stereo unspecified),inactive,
CCOC(=O)c1sc(=S)n2c1[nH]c(=O)c1ccc(C(=O)OC)cc12,1 µM (active),
Cc1cc(C)c2c(n1)nn1c(N3CCOCC3)cc(C)nc21,25.1 µM (active),
CCn1c(SCC(=O)NCC2CCCO2)nc2cc(S(=O)(=O)N3CCCCC3)ccc21 (stereo unspecified),inactive,
Cc1cc(C(F)(F)F)nn1-c1nc(-c2ccco2)cc(C(F)(F)F)n1,inactive,
O=C(Nc1nc(-c2ccncc2)cs1)C1COc2ccccc2O1 (stereo unspecified),1 µM (active),
COc1cccc(-c2nc(Nc3ccncc3)c3ccccc3n2)c1,inactive,

Compound,Potency,"activity change, negative = inhibition"
CNc1cc(-c2c(C)noc2C)ncn1,inactive,
COc1ccc(CNC(=O)c2cc3c(=O)n4ccccc4nc3n(CC3CCCO3)c2=N)cc1 (stereo unspecified),inactive,
COCCn1nnnc1C(c1cc2ccc(OC)cc2[nH]c1=O)N1CCc2ccccc2C1 (stereo unspecified),inactive,
CN1CCN2c3ccccc3Cc3ccccc3[C@@H]2C1,inactive,
CN(C)CCCCNC(=O)c1ccc(Cc2nc3ccccc3[nH]2)cc1,inactive,
N#Cc1cc2[nH]c(=O)c(=O)[nH]c2cc1[N+](=O)[O-],inactive,
O=c1c(-c2ccccc2)coc2c(CN3CCOCC3)c(O)ccc12,inactive,
Cc1cccn2c(=O)c3cc(C(=O)NCc4ccccn4)n(C)c3nc12,inactive,
Cc1cc(C)cc(C#CC2C=CC(Oc3ccc(C4CCCC4)cc3)C(CO)O2)c1 (stereo unspecified),,10.7% [at 11.4 µM] (inactive)
CCOC(=O)NCc1ccc2c(c1)OCO2,inactive,
COc1ccc(N2CCN(C3CC(=O)N(c4ccc5c(c4)OCCO5)C3=O)CC2)cc1 (stereo unspecified),inactive,
CC(C)[C@@H](OCc1ccccc1)[C@H](C)/C=N\OC[C@@H](C)[C@H](OCc1ccccc1)C(C)C,,1.49% [at 11.4 µM] (inactive)
O=C(O)COc1c(Cl)cc(Cl)c2cccnc12,,7.63% [at 11.4 µM] (inactive)
COC(=O)[C@@]1(Cc2ccc(F)cc2)[C@H]2c3cc(C(=O)N4CCCC4)n(Cc4ccc(OC(F)(F)F)cc4)c3C[C@H]2CN1C(=O)c1ccccc1,inactive,
COC(=O)c1ccccc1NC(=O)c1ccccc1NS(C)(=O)=O,inactive,
c1cncc(CNc2ccnc(-c3ccc4c(c3)OCO4)n2)c1,25.1 µM (active),
O=C(CN1CCOCC1)Nc1cc(Cl)ccc1Cl,inactive,
CC(C)[C@H](CO)Nc1nc(Nc2cc(N)cc(Cl)c2)c2ncn(C(C)C)c2n1,inactive,
Nc1ccccc1N,inactive,
c1cnn(-c2cc(N3CCOCC3)ncn2)c1,inactive,
O=C1CC(c2cccc(Br)c2)C2=C(CCCC2=O)N1 (stereo unspecified),inactive,
CCn1c(=N)c(C(=O)NCCCOC)cc2c(=O)n3cccc(C)c3nc21,3.98 µM (active),
